Source: PubChem BioAssay (EPA / NIEHS)
“And” between values parts separate entries of the source, which are not always exact repeats. Equal values may be shown once. The source made the active and inactive calls. Rule for the calls: active = hit-call score of the fitted dose curve at least 0.9, where 1 is the maximum; inactive = score below 0.9.

target: CCAAT/enhancer-binding protein beta (Homo sapiens) (UniProt P17676); assay: ATG_C_EBP_CIS: Attagene CIS-FACTORIAL HepG2 Assay for human CCAAT/Enhancer Binding Protein (C/EBP) beta (AID 2282927); settings: HepG2 Attagene cis-factorial transcription factor reporter; actives raise or lower the signal
Protocol: ATG_CIS is a cell-based, multiplexed-readout assay that uses HepG2, a human liver cell line, with measurements taken at 24 hours after chemical dosing in a 24-well plate.ATG_C_EBP_CIS is one of 52 assay component(s) measured or calculated from the ATG_CIS assay. It is designed to make measurements of mRNA induction, a form of inducible reporter, as detected with fluorescence intensity signals by Reverse transcription polymerase chain reaction (RT-PCR) and Capillary electrophoresis technology.Data from the assay component ATG_C_EBP_CIS was analyzed into 1 assay endpoint. This assay endpoint, ATG_C_EBP_CIS, was analyzed with bidirectional fitting relative to DMSO as the negative control and baseline of activity. Using a type of inducible reporter, measures of mRNA for gain or loss-of-signal activity can be used to understand the reporter gene at the transcription factor-level as they relate to the gene CEBPB. Furthermore, this assay endpoint can be referred to as a primary readout, because this assay has produced multiple assay endpoints where this one serves a reporter gene function. To generalize the intended target to other relatable targets, this assay endpoint is annotated to the dna binding intended target family, where the subfamily is basic leucine zipper.
Human liver HepG2 cells are transiently transfected with multiple reporter transcription units (MRTUs) in 6-well plates using FuGene 6 reagent (Roche; 3 ml FuGene/1 mg DNA). The MRTU constructs are regulated by a cis-regulating element (promoter). […] A major difference between the CIS and TRANS system is that in CIS activities of endogenous TFs are measured, whereas the TRANS assay evaluates changes in activities of exogenous, chimeric NR-Gal4 proteins. […] At the end of 24 hour incubation, total RNA was isolated using TriZol reagent (Invitrogen). The isolated RNA is then reverse-transcribed using oligo(dT) primer and Mo-MLV reverse transcriptase (Invitrogen) with DNAse I (Ambion) treatment for 30 min. The one-tenth of the produced cDNA was amplified by PCR using Taq DNA polymerase (Invitrogen) and two reporter sequence-specific primers. The PCR products were fluorescently labeled by primer extension with 6-arboxyfluorescein (6-FAM) 5'-labeled reporter sequence-specific primer (2 min at 95 C, 20 s at 68 C and 10 min at 72 C) and these products were digested with 5U of HpaI (New England Biolabs) for 2h at 37 C. The fragments were purified using Qiaquick PCR columns (Qiagen), analyzed on an ABI 3130xL genetic analyzer (Applied Biosystems) with peak positions identified by using a set of X-rhodamine (ROX)-labeled MapMarker1000 molecular weight standards (BioVentures). The raw capillary electrophoresis data was processed using Attagraph software (Attagene).

Sequence of CCAAT/enhancer-binding protein beta (Homo sapiens) (P17676 whole entry, looked up): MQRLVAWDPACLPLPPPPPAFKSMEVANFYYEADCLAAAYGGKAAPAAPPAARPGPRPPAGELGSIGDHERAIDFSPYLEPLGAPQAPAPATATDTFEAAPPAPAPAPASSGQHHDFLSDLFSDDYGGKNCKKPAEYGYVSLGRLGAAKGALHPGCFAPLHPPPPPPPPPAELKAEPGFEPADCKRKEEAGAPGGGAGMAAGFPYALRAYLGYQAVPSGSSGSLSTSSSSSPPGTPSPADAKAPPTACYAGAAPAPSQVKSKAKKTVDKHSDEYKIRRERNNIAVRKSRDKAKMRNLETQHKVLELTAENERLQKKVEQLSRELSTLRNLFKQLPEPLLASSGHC

Structure (SMILES) | outcome | AC50
c1ccc2cc3ccccc3cc2c1 | inactive | –
O=C(O)[C@H](O)[C@@H](O)C(=O)O | inactive | –
c1ccc(C(O[C@@H]2CCCN(CCc3ccc4c(c3)OCO4)C2)c2ccccc2)cc1 | inactive | –
Cn1c(=O)c2[nH]cnc2n(C)c1=O | inactive | –
CC(=O)c1ccccc1 | inactive | –
COc1cc2c(c(OC)c1OC)-c1ccc(OC)c(=O)cc1[C@@H](NC(C)=O)CC2 | inactive | –
CCOc1ccc2[nH]cc(C(=O)NCc3ccccc3)c(=O)c2n1 | inactive | –
CCN(CC)C(=S)SSC(=S)N(CC)CC | inactive | –
Cc1ccc(S(=O)(=O)NC(=O)NN2CCCCCC2)cc1 | inactive | –
CC(C)CCCCCCOC(=O)C1CCCCC1C(=O)OCCCCCCC(C)C (stereo not given) | inactive | –
CCCCCOC(C)=O | inactive | –
OCCNCCO | inactive | –
O=C(O)CO | inactive | –
OCCC(F)(F)C(F)(F)C(F)(F)C(F)(F)F | inactive | –
CC(C)c1nnc2ccc(-c3ocnc3-c3cc(F)ccc3F)cn12 | inactive | –
O=C(O)c1cccc(C(=O)O)c1 | inactive | –
COc1cc(C(C)C)c2c(c1)S(=O)(=O)N(COc1cc(=O)n3cccc(OCCN4CCCCC4)c3n1)C2=O | – | 3.74 µM (active)
NC(=O)N1c2ccccc2C=Cc2ccccc21 | inactive | –
O=C(N[C@H](CO)[C@H](O)c1ccc([N+](=O)[O-])cc1)C(Cl)Cl | inactive | –
NC(=O)N(O)[C@@H]1COc2cc(OCc3ccccc3)ccc21 | inactive | –

Structure (SMILES) | outcome | AC50
CCCCCCCC/C=C\CCCCCCCC(=O)OC[C@@H](O)[C@H]1OC[C@H](O)[C@H]1O | inactive | –
O=C(NO)C1(NS(=O)(=O)c2ccc(Oc3ccc(F)cc3)cc2)CCOCC1 | inactive | –
C[Si](C)(C)C(F)(F)C(F)(F)C(F)(F)F | inactive | –
CCc1ccc(O)c(C(C)(C)C)c1 | inactive | –
S=P(N1CC1)(N1CC1)N1CC1 | inactive | –
FC(F)=C(F)C(F)(F)C(F)(F)C(F)(F)C(F)(F)C(F)(F)C(F)(F)F | inactive | –
Cc1nc(-c2ccccn2)ncc1C(=O)Nn1cc(C)c2cc(F)ccc21 | inactive | –
OC(O)(C(F)C(O)(O)C(F)(F)F)C(F)(F)F | – | 78.9 µM (active) and 82.9 µM (active)
COCc1nnc(-c2ccc[n+]([O-])c2)n1-c1c(Cl)c(Cl)cc2[nH]c(=O)c(=O)[nH]c12 | inactive | –
OC[C@H]1O[C@@H]2O[C@H]3[C@H](O)[C@@H](O)[C@@H](O[C@H]4[C@H](O)[C@@H](O)[C@@H](O[C@H]5[C@H](O)[C@@H](O)[C@@H](O[C@H]6[C@H](O)[C@@H](O)[C@@H](O[C@H]7[C@H](O)[C@@H](O)[C@@H](O[C@H]1[C@H](O)[C@H]2O)O[C@@H]7CO)O[C@@H]6CO)O[C@@H]5CO)O[C@@H]4CO)O[C@@H]3CO | inactive | –
C[C@]12C=CC(=O)C=C1CC[C@H]1[C@@H]3C[C@@H](O)[C@](O)(C(=O)CO)[C@@]3(C)C[C@H](O)[C@@]12F | inactive | –
OCc1c[nH]c2ccccc12 | inactive | –
CCc1cccc(CC)c1N | inactive | –
NCC(F)(F)C(F)(F)C(F)(F)C(F)(F)F | inactive | –
O=S1(=O)CCCO1 | inactive | –
OC[C@H]1O[C@@](CO)(O[C@H]2O[C@H](CO)[C@@H](O)[C@H](O)[C@H]2O)[C@@H](O)[C@@H]1O | inactive | –
C=CCc1cc(S(=O)(=O)c2ccc(O)c(CC=C)c2)ccc1O | inactive | –
CNC(C)=O | inactive | –
CCCCOC(=O)c1ccccc1 | inactive | –
CCCCC(CC)C(=O)OCCOCCOCCOC(=O)C(CC)CCCC (stereo not given) | inactive | –
